HT1080NT lethal: kills 2HG-producing HT-1080-NT fibrosarcoma cells; HT-1080-NT fibrosarcoma viability, CellTiter-Glo ATP luminescence, 48 h; Potency, µM (doses to about 46.1 µM), inactives show at the highest dose activity, negative = less viability, usual class: cytotoxic; 360,000 tested, 1.6% active;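 note: NT is the 2HG producing partner of a matched IDH1 knockdown line; potency is the fitted concentration of half-maximal effect; 0% = DMSO-treated cells and -100% = media-only wells without cells; nearly all actives have a fitted effect of over 55% in size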
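A 48-hour cytotoxicity screen used HT-1080-NT cells plated 2 hours before compound delivery. ATP-based CellTiter-Glo luminescence measured viability, normalized to DMSO and no-cell controls.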
DT40 TDP1 CPT: growth inhibition of DT40 Tdp1-/-;hTDP1 cells with camptothecin (screen for TDP1 inhibitors). chicken DT40 Tdp1-/-;hTDP1 cells + 20 nM CPT, ATP luminescence, 48 h. Potency, µM (highest dose often 46.2 µM), for the others: at the highest dose activity change, negative = growth inhibition, most hits filed as inhibitors. 420,000 tested, 12% active; note: potency is the fitted concentration of half-maximal effect; nearly all actives have a fitted effect of over 55% in size
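Chicken DT40 Tdp1-/- cells stably complemented with human TDP1 were seeded at 400 cells/well in medium containing 20 nM camptothecin, exposed to pin-transferred compounds, and grown at 37 °C for at least 48 hr. Viability was read as ATP luminescence.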
IL1B secr inh: inhibitors of inflammasome signaling (IL-1 beta secretion). THP-1 LPS/ATP IL-1B secretion, AlphaLISA, 16 h; stronger effect = lower value. activity change, % at 57.5 µM. 360,000 tested, 4.7% active. AID 743279; in the data active = activity change below about -50%; inconclusive = mostly about -30% to -49%
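THP-1 cells pretreated 1 hr with compounds (up to 57.5 uM final), then stimulated with LPS (250 ng/mL final) plus ATP (1.25 mM final); secreted IL-1B measured by AlphaLISA after 16 hr, decreased signal indicating inhibition.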
HT1080 IDH1KD tx: toxicity to HT-1080 IDH1 knockdown cells (counter line); 360,000 tested, 2% active; HT-1080 IDH1 knockdown viability, ATP luminescence, 48 h; Potency, µM (top dose mostly 46.1 µM), without a hit: at the top dose activity, negative = toxicity, hits mostly cytotoxic;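 note: potency is the fitted concentration of half-maximal effect; 0% = DMSO wells and -100% = cell-free medium wells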
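% activity derives from luminescence (CellTiter-Glo), normalised to DMSO and no-cell wells. HT-1080-IDH1KD cells, 750/well, had 48 h compound exposure at 37 °C.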
DT40 TDP1 no CPT: qHTS for Inhibitors of human tyrosyl-DNA phosphodiesterase 1 (TDP1): qHTS in cells in absence of CPT. AID 686978, 2013. DT40 Tdp1-/- hTDP1 cells, no CPT, ATP luminescence, 48 h. Potency, µM (series often up to 46.2 µM), for inactives: at the top dose activity change, negative = growth inhibition, hits mostly inhibitors. 420,000 tested, 15% active; note: potency is the fitted concentration of half-maximal effect; nearly all actives have a fitted effect of over 55% in size
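Camptothecin absent (DMSO only). Human TDP1-complemented DT40 knockout cells, 400 cells/well, 37 °C for minimum 48 hr; ATP measured via CellTiter-Glo, 30 min dark incubation, luminescence.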
* = called active by the depositor; ! = not confirmed by another sample; [ ] = another dose, or the depositor's remark. This is a sample that favours compounds with a hit; in the whole collection about 19% have one here. Unless noted, calls come from the whole dose curve; as a rule, active = well fitted curve in the direction sought with a large enough effect; inconclusive = small, poorly fitted or top-dose-only effect, or another doubt; inactive = no such curve, though single readings can be large; an effect the other way counts as inactive or inconclusive. Unless noted, % is set by controls: 0 for no effect and ±100 for the full control effect.

Results for C=CCNC(=O)/C(=C/c1cccc([N+](=O)[O-])c1)NC(=O)c1ccco1 ?
HT1080NT lethal: 12%; DT40 TDP1 CPT: 7%; IL1B secr inh: 24; HT1080 IDH1KD tx: 21%; DT40 TDP1 no CPT: 1%

Results for COc1ccc(S(=O)(=O)c2cn(C)c3cc(N4CCCC4)c(F)cc3c2=O)cc1 ?
DT40 TDP1 CPT: inconclusive; DT40 TDP1 no CPT: 23µM*

What do the screens show for `Cc1nn(-c2nnc(NC3CCCCC3)nn2)c(C)c1Br`?
HT1080NT lethal: 10%; DT40 TDP1 CPT: -8%; IL1B secr inh: -75*; HT1080 IDH1KD tx: 6%; DT40 TDP1 no CPT: -4%

How did COc1ccccc1-c1cc(C(=O)Nc2c(C)nn(Cc3ccc(Cl)cc3)c2C)no1 do in these assays?
DT40 TDP1 CPT: 21µM*; DT40 TDP1 no CPT: 21µM*

What do the screens show for `Cc1cc(Nc2nnnn2-c2ccccc2)n(-c2ccccc2)n1`?
HT1080NT lethal: 1%; DT40 TDP1 CPT: inconclusive; IL1B secr inh: 25; HT1080 IDH1KD tx: 0%; DT40 TDP1 no CPT: -16%

What do the screens show for `COCCn1c(C)cc(C(=O)COc2ncnc3ccc(Br)cc23)c1C`?
HT1080NT lethal: -6%; DT40 TDP1 CPT: -2%; IL1B secr inh: 11; HT1080 IDH1KD tx: 0%; DT40 TDP1 no CPT: -18%

What do the screens show for `Cc1ccc(N(C(=O)CNC(=O)c2ccco2)C(C(=O)NC2CCCCC2)c2ccncc2)c(C)c1` (stereo not given)?
HT1080NT lethal: 1%; DT40 TDP1 CPT: 2%; IL1B secr inh: 10; HT1080 IDH1KD tx: 0%; DT40 TDP1 no CPT: 9%

How did CC(C)(C)Nc1nc(Cl)nc(NCc2ccccc2)n1 do in these assays?
HT1080NT lethal: 0%; DT40 TDP1 CPT: 18µM*; IL1B secr inh: 1; HT1080 IDH1KD tx: -1%; DT40 TDP1 no CPT: inconclusive

Results for COc1cc(NC(=O)CSc2c3c(nc4ccccc24)CCC3)cc(OC)c1OC ?
HT1080NT lethal: -12%; DT40 TDP1 CPT: inconclusive; IL1B secr inh: -60*; HT1080 IDH1KD tx: -9%; DT40 TDP1 no CPT: inconclusive

How did COc1cccc(Oc2cnc(N)nc2-c2ccc(OC)cc2O)c1 do in these assays?
HT1080NT lethal: inconclusive; DT40 TDP1 CPT: 2.9µM*; IL1B secr inh: 23; HT1080 IDH1KD tx: -75%; DT40 TDP1 no CPT: 2.3µM*

How did Cc1cc(-c2ccc(S(=O)(=O)Nc3ccc(C#N)cc3)s2)on1 do in these assays?
HT1080NT lethal: 1%; DT40 TDP1 CPT: -28%; IL1B secr inh: 51; HT1080 IDH1KD tx: -4%; DT40 TDP1 no CPT: 18%

How did Cc1ccc(NC(=O)C2CCN(S(=O)(=O)c3cnc[nH]3)CC2)nc1 do in these assays?
HT1080NT lethal: 16%; DT40 TDP1 CPT: -4%; IL1B secr inh: 10; HT1080 IDH1KD tx: 11%; DT40 TDP1 no CPT: -11%

What do the screens show for `CC(C)(C)S(=O)N1Cc2cn(Cc3ccccc3)c(=O)cc2[C@H]1CCO` (stereo not given in full)?
HT1080NT lethal: 3%; DT40 TDP1 CPT: -1%; IL1B secr inh: 6; HT1080 IDH1KD tx: 1%; DT40 TDP1 no CPT: -9%

What do the screens show for `COc1ccc(/C=N/NC(=O)Nc2cccc3nsnc23)c(OC)c1`?
HT1080NT lethal: 15%; DT40 TDP1 CPT: 12µM*; IL1B secr inh: 67; HT1080 IDH1KD tx: 7%; DT40 TDP1 no CPT: 10µM*

How did CC(C)c1cc(CNC(=O)CC2C(=O)NCCN2CC2CCCCC2)on1 (stereo not given) do in these assays?
HT1080NT lethal: 11%; DT40 TDP1 CPT: 3%; IL1B secr inh: -3; HT1080 IDH1KD tx: 5%; DT40 TDP1 no CPT: 5%

What do the screens show for `N#C/C(=N\Nc1ccc(Cl)cc1)C(=O)c1ccsc1`?
HT1080NT lethal: inconclusive; DT40 TDP1 CPT: 16µM*; HT1080 IDH1KD tx: inconclusive; DT40 TDP1 no CPT: 23µM*

How did Cc1cccc(NC(=S)N2CCCCCC2)c1C do in these assays?
HT1080NT lethal: 1%; DT40 TDP1 CPT: inconclusive; IL1B secr inh: 0; HT1080 IDH1KD tx: 6%; DT40 TDP1 no CPT: inconclusive

What do the screens show for `COc1ccccc1N1CCN(C(=O)Cn2cnc3onc(-c4ccc(F)cc4)c3c2=O)CC1`?
DT40 TDP1 CPT: inconclusive; DT40 TDP1 no CPT: 23µM*

What do the screens show for `CCCN1CCN(C(=O)C2CCN(S(=O)(=O)c3c(C)noc3/C=C/c3ccc(C)cc3)CC2)CC1`?
HT1080NT lethal: 16µM*; DT40 TDP1 CPT: 21µM*; IL1B secr inh: inconclusive; HT1080 IDH1KD tx: inconclusive; DT40 TDP1 no CPT: 21µM*

Results for CC(/C=N/Nc1nc(C)cc(=O)[nH]1)=C\c1ccccc1 ?
HT1080NT lethal: 12%; DT40 TDP1 CPT: inconclusive; IL1B secr inh: -3; HT1080 IDH1KD tx: -1%; DT40 TDP1 no CPT: -9%

Results for CC(O)(c1ccc(F)c(F)c1)c1nc(-c2ccc(S(C)(=O)=O)cc2)cs1 (stereo not given) ?
HT1080NT lethal: -20%; DT40 TDP1 CPT: inconclusive; IL1B secr inh: 3; HT1080 IDH1KD tx: inconclusive; DT40 TDP1 no CPT: 16µM*

How did CNC(=O)[C@H]1O[C@@H](n2cnc3c(NCc4cccc(I)c4)ncnc32)[C@H](O)[C@@H]1O do in these assays?
HT1080NT lethal: -6%; DT40 TDP1 CPT: inconclusive; IL1B secr inh: -29; HT1080 IDH1KD tx: -22%; DT40 TDP1 no CPT: 16µM*!

What do the screens show for `COc1ccc(N=c2ssnc2Cl)cc1`?
HT1080NT lethal: -8%; DT40 TDP1 CPT: 7.3µM*; IL1B secr inh: -3; HT1080 IDH1KD tx: -1%; DT40 TDP1 no CPT: 9.2µM*

What do the screens show for `CNS(=O)(=O)c1cnccc1N1CCN(c2cccc(C(F)(F)F)c2)CC1`?
HT1080NT lethal: 0%; DT40 TDP1 CPT: inconclusive; IL1B secr inh: 0; HT1080 IDH1KD tx: -1%; DT40 TDP1 no CPT: inconclusive

How did O=C(NC(NC(=O)c1ccccc1)c1cccc([N+](=O)[O-])c1)c1ccccc1 do in these assays?
HT1080NT lethal: -2%; DT40 TDP1 CPT: -4%; IL1B secr inh: 26; HT1080 IDH1KD tx: 9%; DT40 TDP1 no CPT: -3%

What do the screens show for `CC(=O)c1ccc(Nc2nc(C(N)CC(C)C)cs2)cc1` (stereo not given)?
HT1080NT lethal: -13%; DT40 TDP1 CPT: inconclusive; IL1B secr inh: -17; HT1080 IDH1KD tx: -3%; DT40 TDP1 no CPT: 16µM*

How did CCOc1ccc(/C=C/c2nc(C#N)c(N3CCN(c4ccccc4)CC3)o2)cc1 do in these assays?
DT40 TDP1 CPT: inconclusive; DT40 TDP1 no CPT: -14%

Source: PubChem BioAssay
